Bioassay records as filed in PubChem.
Sampled rows, rich in hits. Any-hit rate of the full collection: about 7.4%.
PD-1 reverse act: reversal of PD-1 mediated T-cell inhibition | primary human CD4 T cells, PD-L1 beads, CellTiter-Glo 96 h | activation, % (concentration not given with the values) | 29,000 tested, under 10 active; call rule not given here;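 further: 0% = median vehicle wells and 100% = positive control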
MITF inh: blocks MITF activity | AID 2240 | 37,000 compounds, 0.28% hits | TRPM1 promoter luciferase, luminescence, 24 h | inhibition, % (concentration not given with the values); in the data active means inhibition above about 85%; inconclusive means no clear call, values can overlap the other calls; inactive means below about 68%;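 further: human melanocyte line stably carrying TRPM1 promoter luciferase reporter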
Shh pathway inh: Sonic Hedgehog pathway inhibition; inhibition, % (test concentration not listed); 22,000 compounds, 2.1% hits; Shh-LIGHT2 Gli-luciferase reporter, 30 h;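 active means mean inhibition across valid replicates above about 65%, limit read from the data; inconclusive means mean under the limit, yet half or more replicates past it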;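 further: pathway switched on by Shh-conditioned medium diluted 1 in 25 in low serum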
NOMO-1 viab: STK33 inhibitor candidate reducing NOMO-1 cell viability. NOMO-1 AML viability, CellTiter-Glo luminescence, 72 h. inhibition, % (test concentration not listed). 37,000 compounds, 7.5% hits. AID 2330; in the data active means inhibition above about 80%; inconclusive means no clear call, values can overlap the other calls
YB-1 expr inh: YB-1 expression inhibition | AID 434959 | 30,000 compounds, 0.37% hits | delta delta Cp (YB-1 minus CDIP) (concentration not given with the values) | U2OS, qRT-PCR YB-1 vs CDIP delta delta Cp, 16 h; stronger effect = higher value; zero = DMSO, each unit about twofold;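 active means delta delta Cp rounded down to an integer at or above 3, about 3 SD of DMSO wells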;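 further: higher means less YB-1 transcript or more CDIP transcript relative to DMSO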
An asterisk follows results filed as active; u = inconclusive; x = no result given.

SMILES	PD-1 reverse act	MITF inh	Shh pathway inh	NOMO-1 viab	YB-1 expr inh
CN/C(=C/[N+](=O)[O-])NCCSCc1csc(CN(C)C)n1	-1	0	-6	11	3.8*
Cc1cccc2c1N(C)C(=O)C2(O)CC(=O)c1ccco1 (configuration not stated)	-1	-10	x	84*	x
CCOC(=O)c1c(COC(C)=O)n(C)c2cc(Br)c(OC)cc12	-1	20	x	46	-0.51
COc1ccc2nc(Sc3c([N+](=O)[O-])nc(C)n3Cc3ccccc3)[nH]c2c1	-14	53	x	102*	x
C[C@H]1CN([C@@H](C)CO)C(=O)Cc2cc(NC(=O)Nc3ccc(F)cc3)ccc2O[C@@H]1CN(C)S(=O)(=O)c1ccc(F)cc1	0	-11	-35	25	-0.19
C[C@H]1CN([C@@H](C)CO)C(=O)Cc2cc(NC(=O)CCC(F)(F)F)ccc2O[C@@H]1CN(C)S(=O)(=O)c1ccc(F)cc1	x	7	x	16	-0.92
O=S1(=O)CC=C(Sc2ccccc2)C1	0	-23	-33	-1	-0.32
C[C@@H]1CN([C@@H](C)CO)C(=O)c2cc(NC(=O)Nc3ccc(F)cc3)ccc2O[C@@H]1CN(C)Cc1ccc(Cl)c(Cl)c1	0	74	85*	113*	0.13
C[C@@H]1CN([C@H](C)CO)C(=O)c2cc(NC(=O)Nc3ccc(C(F)(F)F)cc3)ccc2O[C@@H]1CN(C)Cc1ccccc1	-1	-5	x	89*	-0.38
Cc1cc(C)cc(OCC(=O)Nc2cc(-c3nc4ccc(C)cc4o3)ccc2C)c1	-6	-30	x	105*	x
Cc1nn(C(C)(C)C)c(OC(=O)c2ccc(Cl)cc2)c1S(=O)(=O)c1ccccc1	-3	30	x	121*	x
COc1cc(C(=O)Nc2cc(-c3nc4ncccc4o3)ccc2C)ccc1OCc1ccc(Cl)cc1	-11	u	x	112*	x
C[C@@H]1CN([C@H](C)CO)C(=O)c2cccc(NC(=O)Nc3ccc(F)cc3)c2O[C@@H]1CN(C)Cc1ccc(Cl)c(Cl)c1	-1	1	16	31	-0.39
CC(CCc1ccccc1)N=c1c([N+](=O)[O-])nn(-c2ccccc2)n1O (configuration not stated)	1	24	x	18	x
N#CC(=C(/N)Sc1ccccc1N)/C(C#N)=C(\N)Sc1ccccc1N	x	35	5	94*	2
C[C@@H]1CCCCO[C@@H](CN(C)CC2CC2)[C@@H](C)CN([C@H](C)CO)C(=O)c2cc(NC(=O)Nc3ccc(C(F)(F)F)cc3)ccc2O1	-3	-12	-19	119*	0.1
COC(=O)c1ccc(OC(=O)CS(=O)c2ccc(C(F)(F)F)cc2[N+](=O)[O-])cc1 (configuration not stated)	x	26	x	109*	x
Cc1ccc(S(=O)(=O)Nc2ccc3c(c2)C(=O)N([C@@H](C)CO)C[C@@H](C)[C@@H](CN(C)Cc2ccc(Cl)c(Cl)c2)O3)cc1	-2	75	15	117*	0.47
C[C@@H]1CCCCO[C@@H](CN(C)S(=O)(=O)c2ccc(Cl)cc2)[C@@H](C)CN([C@H](C)CO)C(=O)c2cc(NC(=O)Nc3ccc(C(F)(F)F)cc3)ccc2O1	-2	0	-11	23	-0.38
CCC(C)[C@@H](CO[C@@H](Cc1ccccc1)C(=O)N[C@@H](CCS(C)(=O)=O)C(=O)OC(C)C)NC[C@@H](N)CS (some centres not stated)	-6	-14	-76	55	0.24
OCCCc1nc2ccccc2n1Cc1c(F)cccc1Cl	x	-2	x	-20	x
CCOC(=O)CSc1nc(N)c2c3c(sc2n1)COC(C)(C)C3	-2	-20	x	105*	x
COc1ccc(CN2C(=O)C(O)(CC(=O)c3ccc(C)s3)c3ccccc32)cc1OC (configuration not stated)	x	17	x	114*	x
CCOc1ccc(S(=O)(=O)NCCN2CCOCC2)cc1C	4	0	x	20	x
C[C@@H]1CN([C@@H](C)CO)C(=O)c2cc(NC(=O)Nc3ccc(C(F)(F)F)cc3)ccc2O[C@@H]1CN(C)Cc1ccc(C(F)(F)F)cc1	-7	101*	18	118*	-0.32
SMILES	PD-1 reverse act	MITF inh	Shh pathway inh	NOMO-1 viab	YB-1 expr inh
CC(=O)N1CCN(c2ccc([N+](=O)[O-])c(NCc3cccnc3)c2)CC1	-1	-16	x	30	x
C=C(C)C(=O)Nc1ccc(O)c(-c2nc3ccccc3[nH]2)c1	-2	-20	-3	7	-0.15
CC12CCC(=O)C=C1CCC1(C)C2(C)CCC2(C)C(C(=O)CO)CCC21C (configuration not stated)	-8	30	47	94*	-0.026
C=CCN1CCc2c(cc(O)c(O)c2Cl)C(c2ccccc2)C1 (configuration not stated)	x	3	u	117*	-0.0044
Cc1c(C(=O)Cc2c(O)c3ccccc3oc2=O)sc2nc(C(F)(F)F)nn12	0	23	19	-10	-0.32
CC(C)c1ccc(N2C=Nc3ccc(C(C)C)cc3C2)cc1	-2	-2	6	115*	-0.18
C[C@H]1CN([C@@H](C)CO)C(=O)c2cc(NC(=O)Nc3ccccc3)ccc2O[C@@H]1CN(C)Cc1ccc(C(F)(F)F)cc1	1	11	7	u	0.16
CC(C)NC(=O)Nc1ccc2c(c1)C(=O)N([C@H](C)CO)C[C@@H](C)[C@H](CN(C)Cc1ccc(-c3ccccc3)cc1)O2	-2	-6	14	84*	-0.53
CC(=O)Nc1[nH]c2c(c1C#N)CCCCC2	0	-9	14	-5	-0.021
Cc1cc(NCn2ncc3ccccc3c2=O)ccc1Br	1	-6	-8	39	-0.3
C[C@@H]1CN([C@H](C)CO)C(=O)Cc2cc(NC(=O)C3CCCCC3)ccc2O[C@@H]1CN(C)Cc1ccc(Oc2ccccc2)cc1	-5	39	70*	72	0.11
Cc1nn(C)c(-c2n[nH]c(=S)n2-c2ccc(CC(=O)O)cc2)c1Br	1	-1	x	-14	x
C[C@H]1CN([C@@H](C)CO)C(=O)c2cc(NC(=O)NC3CCCCC3)ccc2O[C@H]1CN(C)Cc1ccncc1	1	-13	x	100*	0.16
COc1ccc(OC(C)C(=O)Nc2ccncc2)cc1 (configuration not stated)	x	3	x	20	x
C[C@@H]1CN([C@H](C)CO)C(=O)c2cc(NC(=O)Nc3ccc(C(F)(F)F)cc3)ccc2O[C@@H]1CN(C)Cc1ccc(C(F)(F)F)cc1	-6	36	x	115*	-0.0083
CCN1C(=O)c2cccc3c(S(=O)(=O)Nc4ccccc4)ccc1c23	-1	24	x	105*	-0.15
CCN(CC)CC(O)Cn1c2c(c3ccccc31)CCCC2=O (configuration not stated)	3	-27	x	21	x
C[C@H]1CN([C@@H](C)CO)C(=O)Cc2cc(NS(=O)(=O)c3ccccc3)ccc2O[C@H]1CN(C)Cc1ccc(Cl)c(Cl)c1	0	23	48	100*	0.11
